The values below come from PubChem BioAssay (Tox21).

The nature of test [1]: qHTS assay to identify small molecule agonists of the vitamin D receptor (VDR) signaling pathway - cell viability counter screen (AID 743224). Further: nearly all actives have a fitted effect of over 50% in size. Further: potency means the concentration at half of the fitted maximal effect. The essentials: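 Luminescence from CellTiter-Glo, read after 30 min at room temperature, reports viability of VDR-bla cells treated with compounds for 16 h at 37C in the wells used for the beta-lactamase FRET read.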
Test [2] can be described thus: qHTS assay to identify small molecule agonists of the endoplasmic reticulum stress response signaling pathway - cell viability counter screen (AID 1159517; calls by dose curve; further: nearly all actives have a fitted effect of over 50% in size; further: potency means the concentration at half of the fitted maximal effect). An outline of the steps:
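Cells, HeLa ESRE-bla; density, 1,500/well; dosing, 5 hr at 37 C, 5% CO2; readout, CellTiter-Glo luminescence after 30 min RT.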

Test [3] can be described thus: qHTS assay to identify small molecule antagonists of the retinoid-related orphan receptor gamma (ROR-gamma) signaling pathway - cell viability counter screen (AID 1159520). Further: nearly all actives have a fitted effect of over 50% in size. Further: potency means the concentration at half of the fitted maximal effect. The essentials:
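Cytotoxicity was read from cellular ATP (CellTiter-Glo luminescence) after 16 hr at 37 C with 1 uM doxycycline induction. The inducer was added 2 hr after compound transfer to Tet-on ROR gamma CHO cells.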

The nature of test [4]: qHTS assay to identify small molecule agonists of the AP-1 signaling pathway - cell viability counter screen (AID 1159525; calls by dose curve; further: nearly all actives have a fitted effect of over 55% in size; further: potency means the concentration at half of the fitted maximal effect). The essentials:
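Luminescent ATP readout (Cell Titer Glo, 30 min RT), normalised to DMSO and tetra n-octyl ammonium bromide controls. Cells were ME-180 AP-1-bla in 0.5% dialyzed FBS Opti-MEM, with a 5 h, 37 °C compound exposure.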

Test [5] is described as follows: qHTS assay to identify small molecule agonists of the RXR signaling pathway - cell viability counter screen (AID 1159529). Further: nearly all actives have a fitted effect of over 50% in size. Further: potency means the concentration at half of the fitted maximal effect. An outline of the steps:
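RXR-alpha-UAS-bla HEK 293T cells in medium with 2% charcoal-stripped FBS were pre-incubated 5 hr, then compound-treated 16 hr at 37 C. Viability was read by CellTiter-Glo luminescence in the same wells as the beta-lactamase assay, with tetraoctyl ammonium bromide as positive control.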

Test [6] is described as follows: qHTS assay to identify small molecule antagonists of the retinoid acid receptor (RAR) signaling pathway - cell viability counter screen (AID 1159551). Further: on the % scale 0 is the no-effect control and ±100 the full control effect; nearly all actives have a fitted effect of over 35% in size. An outline of the steps: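 Luminescent ATP quantitation (CellTiter-Glo) gave cell viability in C3RL4 cells exposed to test chemicals for 6 h at 37 C alongside 1 uM final retinol.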
Test [7] can be described thus: qHTS assay to identify small molecule antagonists of the estrogen related receptor (ERR) signaling pathway from Tox21 library - cell viability counter screen (AID 1224834). Further: nearly all actives have a fitted effect of over 30% in size. Further: potency means the concentration at half of the fitted maximal effect. The essentials: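 Fluorescence from CellTiter-Fluor gives the viability read-out, taken 30 min after reagent addition. Before that, ERR cells seeded 6 h earlier were incubated with compounds for 17.5 h at 37 C.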

Test [8] is described as follows: qHTS assay to identify small molecule antagonists of the vitamin D receptor (VDR) signaling pathway - cell viability counter screen (AID 743225). Further: nearly all actives have a fitted effect of over 50% in size. Further: potency means the concentration at half of the fitted maximal effect. An outline of the steps: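 VDR-UAS-bla HEK 293T cells were plated and incubated 4 h at 37C, then dosed with compound plus 3 nM (final) 1-alpha,25-dihydroxyvitamin D3 for 16 h. After the 2 h beta-lactamase read, viability in the same wells was read as CellTiter-Glo luminescence after 30 min at room temperature.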

Test [9] addresses Retinoic acid receptor RXR-alpha (Homo sapiens) (UniProt P19793). The test can be described thus: qHTS assay to identify small molecule agonists of the RXR signaling pathway (AID 1159527; calls by dose curve; further: nearly all actives have a fitted effect of over 35% in size; further: potency means the concentration at half of the fitted maximal effect). An outline of the steps: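 GeneBLAzer RXR-alpha-UAS-bla HEK 293T cells in 2% charcoal-stripped FBS medium were exposed to compounds for 16 hr at 37 C in agonist mode. Beta-lactamase reporter read as 460/530 nm FRET ratio after 2 hr substrate loading.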

Test [10] is described as follows: qHTS assay to identify small molecule antagonists of the retinoic acid receptor (RAR) signaling pathway (AID 1159552; further: nearly all actives have a fitted effect of over 50% in size; further: potency means the concentration at half of the fitted maximal effect). An outline of the steps:
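Retinol signaling pathway inhibitors screened in C3RL4 RARE-luciferase reporter cells seeded overnight at 37 C, then compounds added with 1 uM (final) retinol as pathway substrate. After 6 hr at 37 C, luciferase luminescence read after 30 min at room temperature.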

Test [11] in a line: qHTS assay to identify small molecule agonists of the retinoic acid receptor (RAR) signaling pathway (AID 1159553). Further: potency means the concentration at half of the fitted maximal effect. An outline of the steps:
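Luminescence from a RARE-driven luciferase reporter in C3RL4 cells served as the read-out, measured after 30 min with detection reagent at room temperature. Compounds in DMSO were applied for 6 hr at 37 C following overnight seeding.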

The target in test [12] is Nuclear receptor ROR-gamma (Homo sapiens) (UniProt P51449). The test can be described thus: qHTS assay to identify small molecule antagonists of the retinoid-related orphan receptor gamma (ROR-gamma) signaling pathway (AID 1159521; further: nearly all actives have a fitted effect of over 50% in size; further: potency means the concentration at half of the fitted maximal effect). An outline of the steps:
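Tet-on ROR-gamma CHO cells with ROR response element-luciferase reporter; compounds added 2 hr before 1 uM doxycycline induction, then 16 hr at 37 C. Antagonism scored as decreased ONE-Glo luminescence.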

Test [13] in a line: qHTS assay to identify small molecule antagonists of the estrogen related receptor (ERR) signaling pathway - cell viability counter screen (AID 1224818). Further: series mostly up to about 46 µM; on the % scale 0 is the no-effect control and ±100 the full control effect. The essentials:
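Multiplexed counter screen to separate cytotoxic compounds from true ERR modulators. ERR cells received DMSO-dissolved compounds after a 6 h pre-incubation, were exposed 17.5 h at 37 C, then assayed with CellTiter-Fluor fluorescence.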

A short description of test [14]: qHTS assay to identify small molecule antagonists of the estrogen related receptor signaling pathway with the pleiotropic PPARgamma coactivator (PGC) cell viability counter screen (AID 1224822; further: series mostly up to about 46 µM; on the % scale 0 is the no-effect control and ±100 the full control effect). The essentials: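 Cells: PGC/ERR, 2,000/well, 1536-well format. Pre-incubation 6 h, 37 C/5% CO2. Compound exposure 17.5 h, 37 C. Detection: CellTiter-Fluor, 30 min, fluorescence.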

The nature of test [15]: qHTS assay to identify small molecule agonists of the AP-1 signaling pathway (AID 1159526; calls by dose curve; further: on the % scale 0 is the no-effect control and ±100 the full control effect).
The nature of test [16]: qHTS assay to identify small molecule agonists of the estrogen related receptor (ERR) signaling pathway (AID 1224820). Further: on the % scale 0 is the no-effect control and ±100 the full control effect. The essentials:
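ERR reporter cells (NTP line) plated 2,000/well, incubated 6 h at 37 C/5% CO2, then pinned with compounds in DMSO and held 18 h at 37 C. One-Glo added; luminescence read after 30 min at room temperature.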

Test [17] concerns estrogen-related receptor alpha (ERRalpha) with PGC-1alpha coactivator, human. The test can be described thus: qHTS assay to identify small molecule antagonists of the estrogen related receptor signaling pathway with the pleiotropic PPARgamma coactivator (PGC) (AID 1224821; calls by dose curve). An outline of the steps: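 Cells engineered for PGC/ERR signalling (line from NTP) were plated 6 h at 37 C/5% CO2, then exposed to DMSO-dissolved compound for 18 h at 37 C. Luciferase activity was read by One-Glo luminescence after 30 min at room temperature.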

Test [18] in a line: qHTS assay to identify small molecule agonists of the estrogen related receptor signaling pathway with the pleiotropic PPARgamma coactivator (PGC) (AID 1224823). Further: on the % scale 0 is the no-effect control and ±100 the full control effect. The essentials:
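PGC/ERR reporter cells were seeded, rested 6 h at 37 C/5% CO2, then exposed to compounds in DMSO by pin transfer for 18 h at 37 C. Luciferase activity was read as luminescence after One-Glo reagent and 30 min at room temperature.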

Where “and” joins values, the source holds several entries; their conditions need not be identical. Identical values can stand only once. Inconclusive results are not listed. A number with no mark means an inactive call. Calls of active or inactive are those of the source. Unless noted, the call rests on the fitted dose curve; in most records, active means well fitted curve in the direction sought with a large enough effect in the repeat runs; inconclusive means weak or mixed curves; inactive means no such curve, though single readings can be large; an effect the other way counts as inactive or inconclusive.

Retinoic acid receptor RXR-alpha (Homo sapiens), sequence (P19793 whole entry, looked up): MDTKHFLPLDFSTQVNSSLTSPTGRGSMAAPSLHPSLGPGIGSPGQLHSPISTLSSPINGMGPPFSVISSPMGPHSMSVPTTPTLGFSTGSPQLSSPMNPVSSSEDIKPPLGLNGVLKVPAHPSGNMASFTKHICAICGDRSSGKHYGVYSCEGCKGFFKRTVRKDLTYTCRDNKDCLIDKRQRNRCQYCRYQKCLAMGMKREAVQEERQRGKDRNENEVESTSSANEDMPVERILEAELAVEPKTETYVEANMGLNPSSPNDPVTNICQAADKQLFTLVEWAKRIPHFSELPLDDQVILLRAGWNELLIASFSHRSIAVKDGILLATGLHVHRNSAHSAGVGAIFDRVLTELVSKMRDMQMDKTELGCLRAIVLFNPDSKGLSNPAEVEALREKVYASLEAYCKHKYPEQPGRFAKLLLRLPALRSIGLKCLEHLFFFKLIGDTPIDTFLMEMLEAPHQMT

With `C1CC(COCC2CO2)CCC1COCC1CO1` (centres undefined), the Potency result in test [1], in test [2], in test [3], in test [4], in [5] and in test [6] was “inactive” throughout. Further, the Potency result in [7] was “inactive”.

As to `CC(C)(c1cc(Br)c(O)c(Br)c1)c1cc(Br)c(O)c(Br)c1`, the Potency in [8] was 43.5 µM (active); in test [2], 48.8 µM (active) and 15.5 µM (active); in [3] it was 60.9 µM (active); in test [4], 48.8 µM (active) and 48.9 µM (active); in [5], 54.8 µM (active) and 48.9 µM (active) and 46.3 µM (active). The Potency result in [9], in test [6], in test [10] and in test [11] was “inactive” each time.

Turning to `Clc1ccc(C(Cn2ccnc2)OCc2c(Cl)cccc2Cl)c(Cl)c1` (centres undefined), the values for the Potency in [1], in test [12] and in [7] were 33.5 µM (active), 13.3 µM (active) and 29.8 µM (active), respectively. Moreover, the Potency entry in test [2] and in test [6] was “inactive” in each case.

For `CN(C)CCCN1c2ccccc2CCc2ccccc21`, the Potency entry in [1], in test [8], in [2], in test [3], in [5] and in test [6] was “inactive” throughout. In addition, the Potency result in [13] and in test [14] was “inactive” in each case.

In the case of `Cc1oc(-c2ccccc2)nc1CCOc1ccc(C[C@H](Nc2ccccc2C(=O)c2ccccc2)C(=O)O)cc1`, the Potency in test [1] was 21.9 µM (active); in [2], 54.9 µM (active); in test [3], 61.1 µM (active). Besides, the Potency entry in [6] and in test [10] was “inactive” throughout.

Take `COc1ccc2sc(C(=O)Nc3nnn[nH]3)c(OC(C)C)c2c1`: the Potency entry in test [1], in [4] and in [6] was “inactive” in each case. Also, the values for the Potency in test [2] and in test [12] were 19.4 µM (active) and 12.1 µM (active), respectively.

Take `Oc1c(Br)cc(Br)c2cccnc12`: the Potency is 3.35 µM (active) in [1], 1.51 µM (active) in test [5] and 23.7 µM (active) in [7]. Also, the Potency entry in [2], in test [4], in [6] and in test [11] was “inactive” each time.

As for `C=CCCCCCCC=C`, the Potency was 49.1 µM (active) in [1] and 55.1 µM (active) in test [2]. In addition, the Potency result in test [3], in [4], in test [15], in test [6] and in [7] was “inactive” throughout.

As to `COc1cc(C=C2CCC/C(=C\c3ccc(O)c(OC)c3)C2=O)ccc1O`, the Potency result in [2], in test [6] and in test [10] was “inactive” throughout. In addition, the Potency in test [3] was 29.8 µM (active); in [11] it was 13.3 µM (active); in test [7], 13.3 µM (active).

For the compound `CC1=C(/C=C/C(C)=C/C=C/C(C)=C\C=O)C(C)(C)CCC1`, the Potency in [1] is 41.3 µM (active); in test [2], 41.3 µM (active); in [3] it was 57.9 µM (active); in test [9], 0.328 µM (active); in test [11], 1.63 µM (active); in test [7] it was 51.6 µM (active). The Potency result in [6] and in test [10] was “inactive” each time.

For `COc1ccccc1OCCNCC(O)COc1cccc2[nH]c3ccccc3c12` (centres undefined), the Potency entry in [2], in test [6] and in test [11] was “inactive” in each case. Further, the Potency in [5] was 19 µM (active); in test [7], 23.7 µM (active). For the same compound, the outcome in test [16], in test [17] and in test [18] was inactive.

In the case of `O=Nc1ccc(NO)cc1`, the Potency result in test [1], in test [8], in test [2], in test [4], in test [9] and in [5] was “inactive” in each case. The Potency entry in [10] and in test [7] was “inactive” in each case.

As to `CCCSS/C(CCO)=C(\C)N(C=O)Cc1cnc(C)nc1N`, the Potency result in test [1], in test [2], in test [12], in [15] and in test [6] was “inactive” in each case. Also, the Potency in [10] was 29.8 µM (active).

On to `CC(=O)Nc1ccc(O)cc1`, for which the Potency result in test [1], in test [2], in test [3], in test [4], in [5] and in [6] was “inactive” each time. Moreover, the Potency entry in test [7] was “inactive”.

Regarding `S=C(SSSSSSC(=S)N1CCCCC1)N1CCCCC1`, the Potency in test [1] was 0.271 µM (active); in test [12] it was 0.239 µM (active). In addition, the Potency result in test [8] and in [2] was “inactive” in each case. For the same compound, the viability change, negative = cytotoxic in test [4] is 2.16% [at 15.8 µM]. The activity, negative = inhibition in test [10] was -10.6% [at 19 µM].

On to `O=C(O)CCn1c2c(c3ccccc31)C[C@H](NS(=O)(=O)c1ccc(F)cc1)CC2`, for which the Potency entry in test [1], in [2], in test [3], in [4], in test [5] and in test [6] was “inactive” each time. In addition, in test [7], the Potency result was “inactive”.
